HCV inhibitor: HCV inhibition; Potency, µM (series often up to 41.8 µM), for inactives: top-dose activity change, negative = inhibition, actives largely listed as inhibitors; AID 651820; Huh7.5.1 HCVcc-Cre infection, luciferase reporter, 44 h; 3.4% of 340,000 active; further: potency means the concentration at half of the fitted maximal effect
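Reporter virus HCVcc-Cre (~0.5 moi) infects cells exposed to compound; seeding density 1,000 cells/well with 4 h settling beforehand. Luminescence, 15 sec read, taken 44 h post-infection following a 15 min RT substrate incubation.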
Pf growth 96h: P. falciparum growth inhibition at 96 hours | P. falciparum luciferase reporter growth, 96 h | Potency, µM (titrated, usually from 28.7 µM), without a hit: at the highest dose activity change, negative = inhibition, usual class: inhibitors | 6.9% of 320,000 active; further: potency means the concentration at half of the fitted maximal effect
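Delayed-death screen, second-generation endpoint: infected erythrocytes, 2% hematocrit, 0.05% parasitemia final; 96 hours at 37 C, 5% CO2; luciferase detection reagent; luminescence decrease equals reduced growth.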
HCMV antiviral: inhibitors of human cytomegalovirus; HFF cells, HCMV-luciferase reporter, 72 h; active compounds read low; activity change, negative = inhibition, % at 57.5 µM; 4.5% of 410,000 active; AID 1259415; in the data active means activity change below about -60%; inconclusive means no clear call, values can overlap the other calls; inactive means above about -39%
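HFF cells seeded 16 h at 37C, treated with compounds, infected with luciferase-reporter HCMV at MOI 1 PFU/cell; luciferase read at 72 h post infection, normalized to buffer-only and Salinomycin controls.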
Pf growth 48h: inhibits P. falciparum growth in the first generation, 48 h | P. falciparum luciferase growth in erythrocytes, 48 h | AID 504832 | 5.9% of 310,000 active | Potency, µM (doses to about 28.7 µM), inactives show at the top dose activity change, negative = inhibition, most hits filed as inhibitors; further: potency means the concentration at half of the fitted maximal effect
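Cell-based growth assay: transgenic P. falciparum expressing firefly luciferase, cultured in red cells within RPMI 1640 containing 0.5% w/v Albumax, 24 mM bicarbonate and gentamycin. A drop in luciferase activity indicates inhibition.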
The depositor's hits bear a star; ? = inconclusive; nt = no result given; [ ] = dose if it differs, or a comment. This is a sample that favours compounds with a hit; in the whole collection about 13% have one here. Unless noted, the call rests on the fitted dose curve; in most records, active means well fitted inhibition curve with a large enough effect; inconclusive means small, poorly fitted or top-dose-only effect, or another doubt; inactive means no such curve, though single readings can be large or run the other way. On the % scale 0 is the no-effect control and ±100 the full control effect.

SMILES	HCV inhibitor	Pf growth 96h	HCMV antiviral	Pf growth 48h
COc1cc(CCN=Cc2cccc(OC)c2O)c([N+](=O)[O-])cc1OC	nt	nt	9	nt
CCCCCCCCOc1ccc(C(=O)O)cc1	6.3µM*	36%	18	86%
CC(=O)Nc1ccc(NC(=O)C2CCCN2S(=O)(=O)c2ccc3c(c2)CCCC(=O)N3)cc1 (stereo not drawn)	nt	nt	2	nt
CN(CCCCCCCCCCN(C)C(=O)Oc1cccc([N+](C)(C)C)c1)C(=O)Oc1cccc([N+](C)(C)C)c1	?	0.074µM*	-33	0.12µM*
CCOC(=O)c1c(NC(N)=O)sc(C)c1C	0.89µM*	nt	66	-1%
CC(=O)c1ccc(NC(=O)CN2C(=O)c3cccnc3Sc3ccccc32)cc1	nt	nt	9	nt
CCN(CC)S(=O)(=O)c1ccc2nc(NC(=O)c3ccc(Br)o3)sc2c1	nt	nt	0	nt
O=C(Nc1ccccc1)N1CCCC(CNS(=O)(=O)Cc2ccccc2)C1 (stereo not drawn)	16%	-6%	28	11%
Cc1cccc(C)c1NC(=O)c1ccc(-c2ccc(Cl)cc2Cl)o1	?	?	-72*	?
O=C(c1cccc(Cl)c1)N1CCC(=O)N(C(COCc2cccc(Cl)c2)Cc2ccccc2)CC1 (stereo not drawn)	?	13µM*	0	?
COc1cccc(C(C(=O)NC2CCCCC2)N(CCN2CCOCC2)C(=O)C2COc3ccccc3O2)c1 (stereo not drawn)	5%	0%	2	-30%
COc1cccc(CNS(=O)(=O)c2ccccc2Br)c1	nt	nt	7	nt
CCC(C)NC(=O)CCCN1C(=O)CCn2nc(-c3cccn3C)cc21 (stereo not drawn)	nt	nt	9	nt
CNC(=O)c1ccsc1NC(=O)CCS(=O)(=O)c1ccc(F)cc1	-9%	23%	-18	1%
COc1cc(OC)cc(-c2cc3c(Nc4cccc(O)c4)nccc3[nH]2)c1	nt	nt	25	nt
CC(C(c1ccc2c(c1)OCO2)c1c(N)n(C)c(=O)n(C)c1=O)[N+](=O)[O-] (stereo not drawn)	-3%	nt	-63*	nt
Cc1cc(C)n(-c2nc(C)nc(NCc3ccccc3)n2)n1	-5%	47%	-19	0%
C[C@H]1CNC(=O)c2c(C(=O)N3CCN(c4ccccc4)CC3)ncn21	nt	nt	-2	nt
CCN(CC(=O)NCc1ccc(Cl)cc1)C(=O)CNS(=O)(=O)c1ccc(NC(C)=O)cc1	24%	?	nt	12µM*
CCOc1ccc2ncc3c(-c4ccccc4)nn(CC(=O)Nc4cccc(F)c4)c3c2c1	nt	nt	0	nt
O=S(=O)(c1ccc(Cl)cc1)N1CCN(Cc2ccc(O)c3ncccc23)CC1	?	?	-98*	1.9µM*
COC(=O)c1cnn2c(C)c(Cc3c(C)cc(C)cc3C)c(C)nc12	nt	nt	11	nt
CC(C)(C)n1ncc2c(=O)n(CC(=O)NCCc3ccccc3)cnc21	-5%	96%	9	35%
CC(C)CCNC(=O)c1ccc2c(c1)NC(=O)C(C(C)C)N2 (stereo not drawn)	nt	nt	26	nt
Cc1cc(NC(=O)CCC(=O)N(c2ccccc2)C(C(=O)NC2CCCC2)c2ccccc2C)no1 (stereo not drawn)	16%	?	2	13µM*
SMILES	HCV inhibitor	Pf growth 96h	HCMV antiviral	Pf growth 48h
CC(c1ccccc1)n1c(Br)nc2c1c(=O)[nH]c(=O)n2C (stereo not drawn)	18%	?	67	11%
CCCCc1n(CC(=O)c2ccc(Cl)cc2)c2ccccc2[n+]1C	23%	?	?	1.2µM*
Cc1ccc2oc(C(=O)Nc3cccc(Cl)c3)cc(=O)c2c1	nt	nt	-13	nt
CC(C)CC1C(=O)N(Cc2cn(Cc3ccco3)nn2)CCS(=O)(=O)N1Cc1ccc(-c2cccc(N(C)C)c2)cc1 (stereo not drawn)	nt	nt	-101*	nt
O=C(Cc1c[nH]c2ccccc12)N1CCc2ccccc21	-15%	10µM*	29	-26%
CCOC(=O)CSc1nc2cc3c(cc2cc1CC)OCCO3	?	12µM*	25	?
CCOc1ccccc1N1CCN(C(=O)c2ccccc2SCC(=O)N2CCCC2)CC1	-24%	13µM*	34	?
COc1cc(/C=C/c2cc[n+](C)cc2)ccc1OCC(=O)Nc1ccc(Cl)c(Cl)c1	-1%	-20%	-91*	?
CNC(=O)COC(=O)c1cc2c(C)nn(-c3ccc(F)cc3)c2s1	?	55%	8	14%
COc1ccc2cc1Oc1ccc(cc1)CC1c3c(cc4c(c3Oc3cc5c(cc3OC)CCN(C)C5C2)OCO4)CCN1C (stereo not drawn)	nt	5.4µM*	nt	5.4µM*
CCCOc1ccc(Oc2nc(NC)nc(N3CCOCC3)n2)nn1	nt	nt	171	nt
COc1cc(NC(=O)CCc2nnc3ccc(N4CCN(c5cccc(OC)c5)CC4)nn23)cc(OC)c1	1%	3.3µM*	6	2%
CC(=O)c1cccc(NC(=O)c2ccc3c(c2)C(=O)N(Cc2cccnc2)C3=O)c1	9%	87%	25	13%
Cc1ccc(N2CC(NC(=O)C3CCCC3)CC2=O)cc1 (stereo not drawn)	nt	nt	-2	nt
CCOC(=O)c1c(-c2ccco2)csc1NC(=O)CSc1nnc(N)s1	11µM*	41%	-11	6%
CC(OC(=O)c1ccccc1C(=O)N(C)c1ccccc1)C(=O)Nc1ccc(C(N)=O)cc1 (stereo not drawn)	-7%	?	-19	2%
Cc1ccc(OCCNc2ccc(S(=O)(=O)N3CCCC3)cn2)cc1	-11%	-6%	5	-29%
Cc1ccc(-c2nnc(N3CCN(C(=O)CN4C(=O)c5ccccc5C4=O)CC3)c3ccccc23)cc1	-3%	nt	-13	nt
COc1ccc(C)cc1NC(=O)Nc1ccccc1OCc1cc(=O)n2ccccc2n1	nt	nt	37	nt
O=C(CCc1nnc(C2(c3ccc(Cl)cc3)CCC2)o1)NC1CC1	17%	-60%	2	10µM*
O=C(CSc1nc(NS(=O)(=O)c2ccccc2)cc(=O)[nH]1)Nc1ccc(F)cc1	7%	1.9µM*	86	-20%
CC(=O)Nc1ccc(C)cc1-c1nc2ccccc2n(CC(=O)Nc2cc(Cl)ccc2C)c1=O	nt	nt	6	nt
COCCCNC(=S)N1CCN(c2nc(C)nc3sc4c(c23)CCCC4)CC1	10µM*	166%	?	?
CCn1c(=O)c2cc(C(=O)NCCCN3CCN(c4ccc(F)cc4)CC3)sc2c2ccccc21	nt	nt	20	nt
Cc1ccccc1NC(=O)N1CCC(CN2CCCC2)CC1	nt	nt	-12	nt
COc1ccc(S(=O)(=O)N2CCc3ccccc32)cc1C(=O)Nc1ccc(C(N)=O)cc1	?	7.4µM*	-38	?
CC1CC(C)CN(S(=O)(=O)c2ccc(C(=O)Nc3nnc(-c4cccs4)o3)cc2)C1 (stereo not drawn)	?	1%	-70*	?
COc1ccc(Nc2nc(N3CCCC3)nc(N3CCOCC3)n2)cc1	nt	nt	-32	nt
O=C(N/N=C/c1ccco1)C1CC1c1ccccc1 (stereo not drawn)	?	16%	-17	-13%
